PfHsp40 yeast: rescue of yeast from PfHsp40 toxicity, primary screen, S. cerevisiae, ATP luminescence; S. cerevisiae expressing PfHsp40, growth rescue; growth rescue, % at 12.5 µM; actives 0.68% (n = 340,000); in the data active = growth rescue above about 28%, passing the limit was not always enough;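 note: yeast W303a lacking pdr1 and pdr3 grown in galactose medium; growth measured after three days at 30 °C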
VHR inh abs: VHR1 phosphatase inhibitors, primary screen, biochemical, absorbance, uHTS; recombinant VHR phosphatase, pNPP absorbance; inhibition, % at 13.3 µM; actives 0.52% (n = 290,000); AID 1654, 2009; in the data active = inhibition above about 50%
Target sequence (P51452 whole entry, looked up): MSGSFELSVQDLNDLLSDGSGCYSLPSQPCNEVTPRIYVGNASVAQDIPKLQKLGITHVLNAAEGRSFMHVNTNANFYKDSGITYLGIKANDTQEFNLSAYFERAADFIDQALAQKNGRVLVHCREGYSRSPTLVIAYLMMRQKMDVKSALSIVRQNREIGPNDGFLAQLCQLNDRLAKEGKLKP
BJeLR viability: MLPCN primary cell-based screen for lethality selective to Ras in HRASV12 cells; actives 0.17% (n = 300,000); AID 1554, 2009; BJeLR (HRASV12) viability, CellTiter-Glo ATP luminescence, 48 h; inhibition, % (no concentration beside the values); in the data active = inhibition above about 50%
BH1578 lux ind: inducers of Vibrio cholerae quorum light production without autoinducers, primary screen, BH1578 luxS cqsA deficient, single point | activation, % at 18.7 µM | actives 0.16% (n = 350,000) | V. cholerae BH1578 lux reporter, luminescence, 6 h | AID 588436, 2011; in the data active = activation mostly above about 9.7%, no sharp cut-off
3CLpro inhibitor: SARS-CoV 3CLpro protease inhibitors, primary screen, biochemical, quenched FRET | recombinant SARS-CoV 3CLpro, quenched FRET peptide cleavage | inhibition, % at 6 µM | actives 0.14% (n = 290,000); in the data active = inhibition above about 12%
MazF activator: activators of E. coli MazEF toxin-antitoxin RNase, primary screen, biochemical, fluorescence, uHTS; FAM/BHQ RNA-DNA oligo cleavage fluorescence, 5 h; Endoribonuclease toxin MazF (Escherichia coli (strain K12)), P0AE70; activation, % at 20 µM; actives 0.32% (n = 350,000); in the data active = activation above about 50%
Target sequence (P0AE70 whole entry, looked up): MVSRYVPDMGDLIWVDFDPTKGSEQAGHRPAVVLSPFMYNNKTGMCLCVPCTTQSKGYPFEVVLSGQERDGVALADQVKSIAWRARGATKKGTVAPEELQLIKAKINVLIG
Starred values were filed as active, the others as inactive; ! = a repeat was not active. In the library only some 1.7% were active in any assay of this set; here they are far more common.

Results for CCOC(=O)N1CCN(C(=O)C2CCN(C(=O)c3ccccc3C)CC2)CC1 ?
PfHsp40 yeast: 703.5*; BH1578 lux ind: -3.2; MazF activator: -14.0

What do the screens show for `CN(C)P1(N(C)C)=Nc2c(c(N)nn2C)C(c2ccccc2)=N1`?
PfHsp40 yeast: 38.6*!; VHR inh abs: -1.9; BJeLR viability: -3.2; BH1578 lux ind: -1.1; 3CLpro inhibitor: -0.8; MazF activator: 4.4

What do the screens show for `CCC(C)Sc1cccc(-c2nc3ccccn3c2NCc2ccccc2)c1` (configuration not stated)?
PfHsp40 yeast: 219.3*; BH1578 lux ind: -0.4; MazF activator: 1.0

Results for CN(Cc1ccccc1)C1CCN(Cc2ccccc2[N+](=O)[O-])CC1 ?
PfHsp40 yeast: 1.3; VHR inh abs: 1.7; BJeLR viability: 4.0; BH1578 lux ind: inactive; 3CLpro inhibitor: -5.3; MazF activator: 4.9

How did CCCCC(CC)C(=O)Nc1ccc(C)c(O)c1 (configuration not stated) do in these assays?
VHR inh abs: 53.0*; BJeLR viability: -3.4; BH1578 lux ind: -0.1; 3CLpro inhibitor: 1.6; MazF activator: 3.3

What do the screens show for `Cc1noc(C)c1NC(=O)Nc1ccc2c(c1)C(=O)N([C@H](C)CO)C[C@H](C)[C@@H](CN(C)S(=O)(=O)c1c(C)noc1C)O2`?
PfHsp40 yeast: 0.9; BH1578 lux ind: inactive; MazF activator: 5.4

What do the screens show for `C=CCNc1ncnc2c1ncn2[C@H]1CN(CCOC)C[C@@H](CO)O1`?
BH1578 lux ind: inactive

What do the screens show for `O=C(c1c(F)cccc1F)N(C1CCCCC1)C1CCCCC1`?
PfHsp40 yeast: -0.3; VHR inh abs: 15.6; BJeLR viability: -8.2; BH1578 lux ind: -2.3; 3CLpro inhibitor: 0.4; MazF activator: 8.0

How did Cc1noc(C)c1COc1ccc(C(=O)OC(C)C(=O)Nc2ccc(N3CCOCC3)cc2)cc1 (configuration not stated) do in these assays?
PfHsp40 yeast: 67.1*; VHR inh abs: -5.6; BJeLR viability: 4.2; BH1578 lux ind: -0.6; 3CLpro inhibitor: 6.3; MazF activator: 10.3

What do the screens show for `COCCCN=C1NN=C(c2cc(C)n(Cc3ccco3)c2C)CS1`?
PfHsp40 yeast: -0.6; VHR inh abs: -3.8; BJeLR viability: 60.5*; BH1578 lux ind: -0.2; 3CLpro inhibitor: 3.9; MazF activator: -1.2

How did CC(=O)NC(c1ccc(Cl)cc1)c1ccc2cccnc2c1O (configuration not stated) do in these assays?
PfHsp40 yeast: inconclusive; BH1578 lux ind: inactive; MazF activator: 4.7

What do the screens show for `O=S(c1ccccc1O)S(=O)c1ccccc1O` (configuration not stated)?
PfHsp40 yeast: 144.0*; MazF activator: -6.9

How did O=c1[nH]cc(CCc2ccccc2)c(=O)[nH]1 do in these assays?
BH1578 lux ind: -0.7; MazF activator: 4.7

What do the screens show for `O=C(CCl)Nc1cc(SCC(O)CO)cc([N+](=O)[O-])c1` (configuration not stated)?
PfHsp40 yeast: -0.2; VHR inh abs: -6.0; BJeLR viability: 81.0*; BH1578 lux ind: inactive; 3CLpro inhibitor: 6.4; MazF activator: 1.3

What do the screens show for `Cc1ccc2ccc(C(Nc3ccccn3)c3ccccc3)c(O)c2n1` (configuration not stated)?
PfHsp40 yeast: -0.7; VHR inh abs: 8.7; BJeLR viability: 11.5; 3CLpro inhibitor: -1.7; MazF activator: -9.5

Results for ONC(=Nc1ccccc1)C(=Nc1ccccc1)NO ?
PfHsp40 yeast: 0.7; VHR inh abs: 57.4*; BJeLR viability: -7.7; BH1578 lux ind: 2.4; 3CLpro inhibitor: -1.0; MazF activator: 2.7

What do the screens show for `CC(=O)Nc1ccc(N2CCCCC2)cc1`?
PfHsp40 yeast: -0.2; VHR inh abs: 29.7; BJeLR viability: -12.1; BH1578 lux ind: inactive; 3CLpro inhibitor: -9.2; MazF activator: 5.9

Results for N#C/C(=C\c1ccccn1)c1nc2ccccc2s1 ?
PfHsp40 yeast: -2.1; VHR inh abs: 32.9; BJeLR viability: -3.1; BH1578 lux ind: -0.2; 3CLpro inhibitor: 2.2; MazF activator: 66.7*
